Data from PubChem BioAssay AID624255 (Broad Institute, 2012).
Among all 77,000 compounds or so, about 4,600 (6%) were called active. About 1% were inconclusive and are not listed. This is one part of a sample in which actives are shown more often than they occur. Unmarked numbers belong to inactive results.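 The calls were made as follows: active = mean inhibition above about 93%, with at least 55% of replicates each passing it (limit read from the data, passing the limit was not always enough); inconclusive = only one of those two conditions holds; inactive = neither condition holds.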

experiment: T. cruzi intracellular proliferation inhibitors, primary screen, cell-based, beta-gal Tulahuen parasites, NIH3T3 host, luminescence (AID 624255); conditions: T. cruzi beta-gal in NIH3T3, GalScreen luminescence, 90 h; at 8.34 µM; stronger effect = higher value

Compared with CO[C@@H]1CN(C)C(=O)c2cc(NC(=O)c3cccc(F)c3)ccc2OC[C@H](C)N(C)C[C@@H]1C, CO[C@@H]1CN(C)C(=O)c2ccc(NS(=O)(=O)c3ccc(C)cc3)cc2OC[C@@H](C)N(Cc2nccs2)C[C@H]1C is higher in inhibition: 13.5% for the first, 41.1% for the second.

Compared with O=C(c1cccnc1)N1C[C@H]2[C@@H](c3ccccc31)[C@H](CO)N2C(=O)C1CCCCC1, O=C(C1CCOCC1)N1C[C@H]2[C@@H](c3ccccc31)[C@@H](CO)N2Cc1ccccc1F is lower in inhibition: 19.5% for the first, -22.5% for the second.

Going from COC(=O)C[C@@H]1CC[C@@H]2[C@H](COc3ccc(NS(=O)(=O)c4ccccc4F)cc3C(=O)N2C)O1 to CC(C)NC(=O)Nc1ccc2c(c1)C(=O)N(C)[C@H]1CC[C@H](CC(=O)NCC3CCCCC3)O[C@@H]1CO2, the inhibition falls from 27.2% to 22.4%.

First: CCCC(=O)Nc1ccc2c(c1)OC[C@@H](C)N(CC1CCOCC1)C[C@H](C)[C@H](OC)CN(C)C2=O
Second: CCCN(C)C[C@H]1OCCCC[C@@H](C)Oc2ccc(NC(=O)CCC(F)(F)F)cc2C(=O)N([C@H](C)CO)C[C@H]1C
The inhibition of the first is lower: 7.69% for the first, 67.3% for the second.

First: CCC(=O)N1CCCCN2[C@H](CO)[C@@H](c3ccc(-c4cccnc4)cc3)[C@H]2C1
Second: COCC(=O)N1CCCCN2[C@H](C1)[C@@H](c1ccc(-c3ccccc3)cc1)[C@@H]2CO
The inhibition of the first is higher: 88.7% for the first, 53.8% for the second.

Compared with COCC(=O)N1CCCCN2[C@H](CO)[C@H](c3ccc(-c4ccc(OC)cc4)cc3)[C@H]2C1, COCC(=O)N1CCCCN2[C@H](CO)[C@@H](c3ccc(-c4ccc(OC)cc4)cc3)[C@@H]2C1 is lower in inhibition: 46.5% for the first, 4.91% for the second.

Compared with C/C=C/c1ccc([C@H]2[C@@H](CO)N3CCCCN(C(=O)c4ccc(F)cc4)C[C@@H]23)cc1, CC(=O)N1CCCCN2[C@H](C1)[C@@H](c1ccc(-c3ccc(F)cc3)cc1)[C@@H]2CO is lower in inhibition: 90.9% for the first, 71% for the second.

Going from O=C(CN1CCOCC1)N1CCCCN2[C@H](C1)[C@H](c1ccc(-c3ccccc3F)cc1)[C@@H]2CO to O=C(CN1CCOCC1)N1CCCCN2[C@H](CO)[C@H](c3ccc(Br)cc3)[C@H]2C1, the inhibition rises from 26.1% to 36%.

Going from C[C@@H]1CN([C@@H](C)CO)C(=O)c2cc(C#CC3CC3)cnc2O[C@@H]1CN(C)C(=O)Cc1ccccn1 to CC(C)CC#Cc1cnc2c(c1)C(=O)N([C@H](C)CO)C[C@H](C)[C@@H](CN(C)C(=O)Cc1cccnc1)O2, the inhibition falls from 51.4% to 3.64%.

Going from O=C(C[C@H]1CC[C@@H](NC(=O)c2ccncc2)[C@@H](CO)O1)Nc1ccccc1 to O=C(Nc1ccc(F)cc1)N[C@@H]1CC[C@H](CC(=O)N2CCCCC2)O[C@H]1CO, the inhibition falls from 19.5% to -3.48%.

Compared with OC[C@H]1[C@@H](c2ccc(/C=C/c3ccccc3)cc2)[C@H]2CN(Cc3cccnc3)CCCCN21, Cc1noc(C)c1S(=O)(=O)N(C)C[C@@H]1OCCCC[C@@H](C)Oc2ccc(NC(=O)c3ccccc3)cc2C(=O)N([C@@H](C)CO)C[C@@H]1C is lower in inhibition: 23.4% for the first, 14.7% for the second.

Compared with Cc1ccc(S(=O)(=O)Nc2ccc3c(c2)C(=O)N([C@@H](C)CO)C[C@@H](C)[C@H](CN(C)Cc2ccc(C(F)(F)F)cc2)O3)cc1, COc1ccc(CN(C)C[C@H]2Oc3ccc(NS(=O)(=O)c4ccc(C)cc4)cc3C(=O)N([C@@H](C)CO)C[C@H]2C)cc1 is lower in inhibition: 42.1% for the first, 37.9% for the second.

First: COc1ccc(S(=O)(=O)Nc2ccc3c(c2)CC(=O)N([C@@H](C)CO)C[C@H](C)[C@@H](CN(C)Cc2ccc(C(=O)O)cc2)O3)cc1
Second: COc1ccc(S(=O)(=O)Nc2ccc3c(c2)C(=O)N([C@@H](C)CO)C[C@H](C)[C@H](CN(C)Cc2ccc(C(=O)O)cc2)O3)cc1
The inhibition of the first is lower: -13.7% for the first, -6.07% for the second.

Compared with COc1ccc(S(=O)(=O)Nc2ccc3c(c2)CC(=O)N([C@H](C)CO)C[C@H](C)[C@H](CN(C)Cc2ccc(C(F)(F)F)cc2)O3)cc1, C[C@@H]1CN([C@@H](C)CO)C(=O)Cc2cc(NS(=O)(=O)c3ccc(Cl)cc3)ccc2O[C@H]1CN(C)Cc1ccc(C(F)(F)F)cc1 is lower in inhibition: 75% for the first, -1.87% for the second.

Going from COc1ccc(CN(C)C[C@@H]2Oc3ccc(NS(=O)(=O)c4ccc(F)cc4)cc3C(=O)N([C@@H](C)CO)C[C@@H]2C)cc1 to COc1ccc(CN(C)C[C@@H]2Oc3ccc(NS(=O)(=O)c4ccc(OC)cc4)cc3C(=O)N([C@H](C)CO)C[C@H]2C)cc1, the inhibition falls from 11.1% to 0.955%.

Going from C[C@@H]1CN([C@@H](C)CO)S(=O)(=O)c2ccc(-c3ccncc3)cc2O[C@@H]1CN(C)C(=O)C1CCC1 to CCCNC(=O)[C@H]1[C@H](CO)[C@H]2Cn3c(ccc(-c4cccc(F)c4)c3=O)[C@@H]1N2C(=O)CC, the inhibition falls from 76.2% to 1.74%.

With O=C(CN1CCOCC1)N1CCCCN2[C@H](CO)[C@H](c3ccc(-c4ccccc4)cc3)[C@@H]2C1 the inhibition was 102% (active).
For O=C(CN1CCOCC1)N1CCCCN2[C@@H](CO)[C@H](c3ccc(-c4ccccc4)cc3)[C@@H]2C1, the inhibition was 112% (active).
With CCC(=O)N1CCCCN2[C@H](C1)[C@@H](c1ccc(-c3ccc(F)cc3)cc1)[C@@H]2CO the inhibition was 101% (active).
For CCC(=O)N1CCCCN2[C@H](C1)[C@@H](c1ccc(/C=C/c3ccccc3)cc1)[C@@H]2CO, the inhibition was 105% (active).
In the case of O=C(CN1CCOCC1)N1CCCCN2[C@@H](CO)[C@H](c3ccc(/C=C/c4ccccc4)cc3)[C@@H]2C1, the inhibition is reported as 102% (active).
In the case of COc1ccc(S(=O)(=O)Nc2ccc3c(c2)C(=O)N([C@@H](C)CO)C[C@H](C)[C@@H](CN(C)Cc2ccc(C(F)(F)F)cc2)O3)cc1, the inhibition is reported as 105% (active).
With C[C@H](CO)N1C[C@H](C)[C@H](CN(C)Cc2ccc(C(F)(F)F)cc2)Oc2ccc(NS(=O)(=O)c3ccc(Cl)cc3)cc2C1=O the inhibition was 127% (active).
With COc1ccc(CN(C)C[C@H]2Oc3ccc(NS(=O)(=O)c4ccc(Cl)cc4)cc3CC(=O)N([C@@H](C)CO)C[C@H]2C)cc1 the inhibition was 96.7% (active).
In the case of COc1ccc(S(=O)(=O)Nc2ccc3c(c2)C(=O)N([C@H](C)CO)C[C@H](C)[C@H](CN(C)Cc2ccc(C(F)(F)F)cc2)O3)cc1, the inhibition is reported as 100% (active).
